Measured values taken from paper PMC4552634, “A New Set of Chemical Starting Points with Plasmodium falciparum Transmission-Blocking Potential for Antimalarial Drug Discovery” (PLoS ONE, 2015).
Hit rate of the full screen: of about 13,000 compounds, about 3,200 (25%) showed an effect of 50% or more. Some of the results follow.

Tested on: P. falciparum stage V gametocytes
Parameters: BacTiter-Glo ATP luminescence viability of purified stage V gametocytes in 384-well plates, per cent inhibition versus DMSO
Settings: 48 h, 5 µM; inhibitor

Compound | % Inhibition
COc1ccc(N2CCN(CCCCNC(=O)c3ccc(NC(=O)c4ccc(OC(F)(F)F)cc4)cc3)CC2)c(OC)c1 [TCMDC-138149] | -10.77%
Cc1ccc(Nc2nc(-c3ccccn3)cs2)nc1 [TCMDC-125854] | 98.08%
CCOc1cc(Cc2cnc(N)nc2N)cc(Br)c1OC [TCMDC-137721] | -8.107%
Cc1[nH]n(-c2cccc(Cl)c2)c(=O)c1-c1ccc(Cl)cc1 [TCMDC-123495] | -44.23%
Cc1ccccc1C1CCN(C2CCC(NC(=O)/C=C/c3cccc(Cl)c3F)CC2)CC1 (centres unmarked) [TCMDC-133513] | -35.56%
Nc1c2c(nc3ccc(NC(=O)Cc4ccccc4)cc13)CCCC2 [TCMDC-139055] | 81.23%
O=C(Nc1ccc(-c2ccc(-c3nc4ccccc4[nH]3)s2)cc1)Nc1ccc(Cl)c(Cl)c1 [TCMDC-133283] | 1.039%
c1ccc(-c2ccc3c(Nc4ccc5[nH]ccc5c4)ccnc3c2)nc1 [TCMDC-138200] | 22.33%
COc1cc2nc(N(C)C)nc(Nc3ccc(OCc4ccccc4)cc3)c2cc1OC [TCMDC-137183] | 59.63%
COc1cc2c(c(Cl)c1OC)CCN(Cc1ccccc1)CC2c1ccc(NC(=O)C(F)(F)F)cc1 (centres unmarked) [TCMDC-132075] | 32.93%
O=[N+]([O-])c1cccc(CNC2CCN(Cc3ccc(C(F)(F)F)cc3)CC2)c1 [TCMDC-141204] | -3.032%
O=C(NCCN1CCCCC1)c1ccc(CNC(=O)c2ccc(O)c(-c3ccc(Cl)c(Cl)c3)c2)cc1 [TCMDC-140860] | -11.08%
Nc1nc(N)c2c(ccc3c2ccn3CC2CC2)n1 [TCMDC-123991] | 40.96%
O=C(N[C@H](CC1CCCCC1)C(=O)NC1CCCc2ccccc21)c1ccc(O)c(-c2cccc([N+](=O)[O-])c2)c1 (stereo partly drawn) [TCMDC-140799] | 21.9%
Cc1ccc(CNC(=O)[C@H](CCCN)Nc2nc(Nc3ccccc3)ncc2C)cc1 [TCMDC-134947] | 27.45%
CCOc1cc(C(=O)NC2CC(C)(C)NC(C)(C)C2)ccc1-c1nc2ccc(Cl)cc2[nH]1 [TCMDC-140404] | 39.53%
Cc1cc([N+](=O)[O-])ccc1N1CCN(CCCCNC(=O)c2ccc(NC(=O)c3ccc(Cl)cc3)cc2)CC1 [TCMDC-138261] | 16.06%
